Experimental findings from PubChem BioAssay (Tox21) are described below.

Assay [1] in a line: Caspase-3/7 induction in CHO-K1 cells by small molecules, qHTS assay (AID 1346980). Note: % is set by controls: 0 for no effect and ±100 for the full control effect; nearly all actives have a fitted effect of over 15% in size. The procedure, abridged:
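Wild-type CHO-K1 cells exposed to compounds for 17hr at 37 C, 5% CO2. Caspase-3/7 activity then measured by Caspase-Glo 3/7 luminescence after 30min at room temperature.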

The nature of assay [2]: Caspase-3/7 induction in HepG2 cells by small molecules, qHTS cell viability counter screen (AID 1346981). Note: nearly all actives have a fitted effect of over 30% in size. Note: potency is the fitted concentration of half-maximal effect. The procedure, abridged: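 Cell viability is measured as a cytotoxicity counter screen alongside the Caspase-Glo 3/7 readout in identical wells. Wild-type HepG2 cells are treated with test compounds for 16 hr at 37 C before CellTiter-Fluor addition and a 1-hr incubation.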

Assay [3] has as its target Nuclear receptor subfamily 1 group I member 2 (Homo sapiens) (UniProt O75469). The assay is described as follows: Human pregnane X receptor (PXR) small molecule agonists, qHTS assay (AID 1346982). For activation: % is set by controls: 0 for no effect and ±100 for the full control effect. Note: nearly all actives have a fitted effect of over 35% in size. Note: potency is the fitted concentration of half-maximal effect. The procedure, abridged: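 Cells: HepG2 stably carrying PXR-Luc. Medium held 5% charcoal-stripped FBS. Compounds in DMSO added after 5 hr plating, incubated 24 hr, then luminescence quantified with ONE-Glo.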

The target in assay [4] is Acetylcholinesterase (Homo sapiens) (UniProt P22303). The assay is described as follows: Acetylcholinesterase (AChE) small molecule antagonists: colormetric cell-based qHTS assay (AID 1347395; calls by dose curve; note: % is set by controls: 0 for no effect and ±100 for the full control effect; nearly all actives have a fitted effect of over 30% in size). The procedure, abridged: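 In this cell-based qHTS, attached SH-SY5Y cells were treated with test chemicals for 30 min, after which acetylthiocholine hydrolysis was followed by DTNB colour development over 90 min at 37 C.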
Acetylcholinesterase (Homo sapiens), sequence (P22303 whole entry, looked up): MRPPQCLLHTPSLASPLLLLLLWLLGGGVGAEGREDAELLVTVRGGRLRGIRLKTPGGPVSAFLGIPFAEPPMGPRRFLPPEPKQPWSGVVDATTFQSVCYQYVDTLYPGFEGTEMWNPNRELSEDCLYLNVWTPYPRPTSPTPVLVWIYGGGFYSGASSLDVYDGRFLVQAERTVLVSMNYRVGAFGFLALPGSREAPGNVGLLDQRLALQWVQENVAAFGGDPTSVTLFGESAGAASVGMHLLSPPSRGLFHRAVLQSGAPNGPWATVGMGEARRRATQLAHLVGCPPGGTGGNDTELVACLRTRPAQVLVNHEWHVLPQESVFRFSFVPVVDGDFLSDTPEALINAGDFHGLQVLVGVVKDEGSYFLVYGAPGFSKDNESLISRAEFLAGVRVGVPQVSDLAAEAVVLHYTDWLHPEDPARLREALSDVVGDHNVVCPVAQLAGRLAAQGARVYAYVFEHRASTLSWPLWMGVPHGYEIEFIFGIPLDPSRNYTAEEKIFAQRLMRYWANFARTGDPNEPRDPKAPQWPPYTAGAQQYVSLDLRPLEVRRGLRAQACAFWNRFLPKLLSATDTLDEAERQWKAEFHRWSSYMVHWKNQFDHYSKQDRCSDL

Assay [5] has the same target. Nature of the assay: Acetylcholinesterase (AChE) small molecule antagonists: enzyme-based qHTS assay (AID 1347397; calls by dose curve; note: % is set by controls: 0 for no effect and ±100 for the full control effect; nearly all actives have a fitted effect of over 55% in size). Particulars: Potency: AChE enzyme activity inhibition. The procedure, abridged:
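Colorimetric DTNB read-out of thiocholine released from acetylthiocholine by recombinant human AChE (50 mU/mL as dispensed). Compounds were preincubated 30 min at RT before substrate/DTNB addition, with a 10 min RT reaction.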

For assay [6] the target is unchanged. Nature of the assay: Acetylcholinesterase (AChE) small molecule antagonists: fluorescence cell-based qHTS assay (AID 1347398; calls by dose curve; note: % is set by controls: 0 for no effect and ±100 for the full control effect; nearly all actives have a fitted effect of over 50% in size). Particulars: Potency: AChE activity. Put shortly:
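SH-SY5Y, 2,000 cells/well, attached overnight; cmpd 30 min 37 C; acetylthiocholine/Thiolite Green cocktail 40 min RT; fluorescence Ex/Em 490/520 nm.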

Assay [7] concerns the target Cytochrome P450 2D6 (Homo sapiens) (UniProt P10635). Nature of the assay: Cytochrome P450 Family 2 Subfamily D Member 6 (CYP2D6) small molecule antagonists: luciferase reporter qHTS assay (AID 1671196). Note: nearly all actives have a fitted effect of over 50% in size. Note: potency is the fitted concentration of half-maximal effect. The procedure, abridged:
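Enzyme and proluciferin substrate were first combined with test chemical for 10 min at room temperature. Adding NADPH regeneration solution started a 1 h reaction, stopped with luciferin detection reagent and read by luminescence 20 min later.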

The target in assay [8] is Cytochrome P450 2C19 (Homo sapiens) (UniProt P33261). Nature of the assay: Cytochrome P450 Family 2 Subfamily C Member 19 (CYP2C19) small molecule antagonists: luciferase reporter qHTS assay (AID 1671197). Note: nearly all actives have a fitted effect of over 65% in size. Note: potency is the fitted concentration of half-maximal effect. The procedure, abridged: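 First, compounds are pinned into enzyme-substrate mix and held 10 min at room temperature. Second, NADPH regeneration solution is added and plates incubate 1 h at 37C. Third, detection reagent is added and luminescence read after 20 min.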
Cytochrome P450 2C19 (Homo sapiens), sequence (P33261 whole entry, looked up): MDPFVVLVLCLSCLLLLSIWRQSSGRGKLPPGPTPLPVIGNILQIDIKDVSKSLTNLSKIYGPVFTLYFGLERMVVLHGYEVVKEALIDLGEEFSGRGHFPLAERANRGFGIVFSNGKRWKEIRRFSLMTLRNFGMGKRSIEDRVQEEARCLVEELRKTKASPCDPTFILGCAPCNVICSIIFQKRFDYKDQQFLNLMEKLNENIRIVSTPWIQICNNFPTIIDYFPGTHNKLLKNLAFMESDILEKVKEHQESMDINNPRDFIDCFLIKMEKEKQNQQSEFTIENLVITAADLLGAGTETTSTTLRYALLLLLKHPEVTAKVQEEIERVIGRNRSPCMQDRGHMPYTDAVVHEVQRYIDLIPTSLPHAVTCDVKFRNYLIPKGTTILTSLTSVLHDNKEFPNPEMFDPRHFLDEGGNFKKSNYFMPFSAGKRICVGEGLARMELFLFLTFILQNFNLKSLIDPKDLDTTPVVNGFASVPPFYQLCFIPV

For assay [9], the target named is Cytochrome P450 2C9 (Homo sapiens) (UniProt P11712). Nature of the assay: Cytochrome P450 Family 2 Subfamily C Member 9 (CYP2C9) small molecule antagonists: luciferase reporter qHTS assay (AID 1671198). Note: nearly all actives have a fitted effect of over 50% in size. Note: potency is the fitted concentration of half-maximal effect. Put shortly: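 P450-Glo proluciferin substrate with CYP2C9 enzyme; 10 min RT preincubation, then NADPH regeneration 1 h at 37C; luciferin detection reagent 20 min RT, luminescence in relative luminescence units.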
Cytochrome P450 2C9 (Homo sapiens), sequence (P11712 whole entry, looked up): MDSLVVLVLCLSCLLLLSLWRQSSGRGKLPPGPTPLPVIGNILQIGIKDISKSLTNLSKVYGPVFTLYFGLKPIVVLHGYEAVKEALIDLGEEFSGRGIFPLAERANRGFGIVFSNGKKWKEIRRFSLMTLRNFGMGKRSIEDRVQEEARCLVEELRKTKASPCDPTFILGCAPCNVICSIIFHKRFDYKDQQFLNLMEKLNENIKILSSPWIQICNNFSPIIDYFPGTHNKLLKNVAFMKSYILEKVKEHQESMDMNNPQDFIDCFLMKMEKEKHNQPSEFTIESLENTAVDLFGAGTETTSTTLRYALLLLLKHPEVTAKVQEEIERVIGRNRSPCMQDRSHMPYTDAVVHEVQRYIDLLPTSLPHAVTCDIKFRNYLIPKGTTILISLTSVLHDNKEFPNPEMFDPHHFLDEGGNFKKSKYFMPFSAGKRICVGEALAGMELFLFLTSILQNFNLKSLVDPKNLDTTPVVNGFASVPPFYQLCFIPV

The target of assay [10] is Nuclear receptor subfamily 1 group I member 2 (Rattus norvegicus) (UniProt Q9R1A7). The assay is described as follows: Rat pregnane X receptor (rPXR) activation by small molecules, qHTS assay (AID 1346983). Note: % is set by controls: 0 for no effect and ±100 for the full control effect; nearly all actives have a fitted effect of over 20% in size. As to conditions: rPXR luciferase reporter cells, One-Glo luminescence, 24 h; max activation: stronger effect = higher value. The procedure, abridged: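 Cell-based rPXR activation assay: rPXR cells, 2,000 per well, rested 5hr at 37 C, then exposed to compounds in DMSO for 24 hr at 37 C. Luciferase activity read by One-Glo luminescence after 30 min at room temperature.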

For assay [11], the target named is Nuclear receptor subfamily 1 group I member 2 (Homo sapiens) (UniProt O75469). Nature of the assay: CYP3A4 induction through human pregnane X receptor (PXR) by small molecules, qHTS assay (AID 1346984). Note: potency is the fitted concentration of half-maximal effect; nearly all actives have a fitted effect of over 40% in size. The procedure, abridged:
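Quantitative HTS in DPX-2 cells, i.e. HepG2 transfected with PXR response element and CYP3A4-promoter luciferase. Compounds in DMSO incubated 24hr at 37C; then P450-Glo CYP3A4 substrate, 3uM final, 3hr; One-Glo luminescence.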

For assay [12] the target is unchanged. Nature of the assay: Human pregnane X receptor (PXR) activation by small molecules, qHTS assay (AID 1346985). Note: % is set by controls: 0 for no effect and ±100 for the full control effect; nearly all actives have a fitted effect of over 40% in size. The procedure, abridged: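 DPX-2 cells (HepG2 co-transfected with a PXR response element and a CYP3A4-promoter luciferase construct) were seeded at 2,000 per well, rested 5 hr at 37C, then exposed to DMSO-dissolved compounds for 24 hr. Activation was read as luciferase luminescence.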

The target of assay [13] is Cytochrome P450 1A2 (Homo sapiens) (UniProt P05177). Nature of the assay: Cytochrome P450 Family 1 Subfamily A Member 2 (CYP1A2) small molecule antagonists: luciferase reporter qHTS assay (AID 1671199). Note: nearly all actives have a fitted effect of over 50% in size. Note: potency is the fitted concentration of half-maximal effect. Put shortly: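 Compounds were incubated with CYP1A2 and a luminogenic proluciferin substrate for 10 min at room temperature before the reaction was started with NADPH regeneration solution. After 1 h, detection reagent was added and light output, proportional to CYP activity, was recorded.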
Cytochrome P450 1A2 (Homo sapiens), sequence (P05177 whole entry, looked up): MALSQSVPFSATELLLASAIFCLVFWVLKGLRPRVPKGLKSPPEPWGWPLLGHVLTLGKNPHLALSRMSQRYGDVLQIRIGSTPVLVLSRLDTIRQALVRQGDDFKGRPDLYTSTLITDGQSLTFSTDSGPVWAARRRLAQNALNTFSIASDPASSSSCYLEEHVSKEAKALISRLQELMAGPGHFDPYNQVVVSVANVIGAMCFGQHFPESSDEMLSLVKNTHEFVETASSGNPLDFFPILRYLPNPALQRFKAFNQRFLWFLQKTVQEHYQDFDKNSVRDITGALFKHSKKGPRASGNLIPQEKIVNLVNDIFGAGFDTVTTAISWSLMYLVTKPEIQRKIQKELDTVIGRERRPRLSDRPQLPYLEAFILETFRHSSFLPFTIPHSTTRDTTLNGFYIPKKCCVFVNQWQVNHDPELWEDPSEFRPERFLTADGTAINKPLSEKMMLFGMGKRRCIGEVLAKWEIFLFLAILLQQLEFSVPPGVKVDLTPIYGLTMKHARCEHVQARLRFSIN

The target in assay [14] is Voltage-gated inwardly rectifying potassium channel KCNH2 (Homo sapiens) (UniProt Q12809). Nature of the assay: Human Ether-a-go-go-Related Gene (hERG) channel small molecule antagonists: fluorescence cell-based qHTS assay (AID 1671200). Note: nearly all actives have a fitted effect of over 50% in size. Note: potency is the fitted concentration of half-maximal effect. The procedure, abridged: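 Cell line hERG-U2OS; dye FluxOR II, 1 h RT dark; Tl+ stimulus; ex 480/em 540 nm, read each second for 2 min.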
Voltage-gated inwardly rectifying potassium channel KCNH2 (Homo sapiens), sequence (Q12809 whole entry, looked up): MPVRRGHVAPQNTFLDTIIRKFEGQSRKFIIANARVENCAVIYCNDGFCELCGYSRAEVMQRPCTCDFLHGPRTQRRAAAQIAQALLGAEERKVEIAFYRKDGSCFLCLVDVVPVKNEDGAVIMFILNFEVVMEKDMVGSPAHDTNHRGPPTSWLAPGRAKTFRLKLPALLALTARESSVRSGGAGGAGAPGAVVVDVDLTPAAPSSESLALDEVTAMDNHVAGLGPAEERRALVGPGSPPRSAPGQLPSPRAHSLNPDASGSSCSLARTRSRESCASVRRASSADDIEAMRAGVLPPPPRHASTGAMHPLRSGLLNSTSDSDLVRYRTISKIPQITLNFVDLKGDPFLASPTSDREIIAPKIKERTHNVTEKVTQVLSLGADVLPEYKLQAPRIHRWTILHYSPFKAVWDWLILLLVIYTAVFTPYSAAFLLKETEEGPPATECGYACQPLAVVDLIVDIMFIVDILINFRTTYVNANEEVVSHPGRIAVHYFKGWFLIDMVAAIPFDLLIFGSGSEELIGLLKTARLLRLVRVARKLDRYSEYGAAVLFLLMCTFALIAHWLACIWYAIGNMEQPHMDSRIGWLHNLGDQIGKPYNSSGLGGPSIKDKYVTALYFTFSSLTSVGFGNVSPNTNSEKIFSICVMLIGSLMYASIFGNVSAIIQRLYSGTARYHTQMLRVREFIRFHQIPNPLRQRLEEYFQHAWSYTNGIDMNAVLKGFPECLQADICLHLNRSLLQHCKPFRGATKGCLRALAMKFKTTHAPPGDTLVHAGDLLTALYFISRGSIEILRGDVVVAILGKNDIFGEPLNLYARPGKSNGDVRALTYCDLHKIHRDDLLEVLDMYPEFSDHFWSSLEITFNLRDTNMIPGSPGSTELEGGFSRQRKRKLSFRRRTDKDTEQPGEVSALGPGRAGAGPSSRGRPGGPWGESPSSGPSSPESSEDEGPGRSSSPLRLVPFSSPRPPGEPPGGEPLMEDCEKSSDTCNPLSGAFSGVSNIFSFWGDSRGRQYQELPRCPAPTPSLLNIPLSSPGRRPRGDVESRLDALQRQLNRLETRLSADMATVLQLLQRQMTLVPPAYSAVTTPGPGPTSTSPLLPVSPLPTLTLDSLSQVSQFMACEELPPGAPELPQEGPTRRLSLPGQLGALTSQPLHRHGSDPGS

Assay [15] concerns the target Cytochrome P450 3A4 (Homo sapiens) (UniProt P08684). The assay is described as follows: Cytochrome P450 Family 3 Subfamily A Member 4 (CYP3A4) small molecule antagonists: luciferase reporter qHTS assay (AID 1671201). Note: nearly all actives have a fitted effect of over 50% in size. Note: potency is the fitted concentration of half-maximal effect. Put shortly:
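Room-temperature assay throughout: 10 min compound–enzyme/substrate preincubation, 1 h reaction after NADPH regeneration solution, 20 min detection. Luciferin formed from proluciferin substrate is quantified by luminescence.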

Assay [16] addresses Acetylcholinesterase (Homo sapiens) (UniProt P22303). Nature of the assay: Acetylcholinesterase (AChE) small molecule antagonists: enzyme-based qHTS assay with human liver microsomes (AID 1347399; calls by dose curve; note: % is set by controls: 0 for no effect and ±100 for the full control effect; nearly all actives have a fitted effect of over 60% in size). As to conditions: Potency: qHTS inhibition. Put shortly:
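Recombinant human AChE (50 mU/mL in the enzyme mix) and human liver microsomes (0.25 mg/mL final) were preincubated with compound and NADPH (0.25 mg/mL final) for 30 min at 37 C. Acetylthiocholine/DTNB was then added; thiocholine was read colorimetrically after 10 min at room temperature.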

“And” between values parts separate entries of the source, which are not always exact repeats. Equal values may be shown once. A number with no mark means an inactive call. Results filed as inconclusive are left out. The source made the active and inactive calls. Unless noted, calls come from the whole dose curve; as a rule, active = well fitted curve in the direction sought with a large enough effect in the repeat runs; inconclusive = weak or mixed curves; inactive = no such curve, though single readings can be large; an effect the other way counts as inactive or inconclusive.

Cytochrome P450 2D6 (Homo sapiens), sequence (P10635 whole entry, looked up): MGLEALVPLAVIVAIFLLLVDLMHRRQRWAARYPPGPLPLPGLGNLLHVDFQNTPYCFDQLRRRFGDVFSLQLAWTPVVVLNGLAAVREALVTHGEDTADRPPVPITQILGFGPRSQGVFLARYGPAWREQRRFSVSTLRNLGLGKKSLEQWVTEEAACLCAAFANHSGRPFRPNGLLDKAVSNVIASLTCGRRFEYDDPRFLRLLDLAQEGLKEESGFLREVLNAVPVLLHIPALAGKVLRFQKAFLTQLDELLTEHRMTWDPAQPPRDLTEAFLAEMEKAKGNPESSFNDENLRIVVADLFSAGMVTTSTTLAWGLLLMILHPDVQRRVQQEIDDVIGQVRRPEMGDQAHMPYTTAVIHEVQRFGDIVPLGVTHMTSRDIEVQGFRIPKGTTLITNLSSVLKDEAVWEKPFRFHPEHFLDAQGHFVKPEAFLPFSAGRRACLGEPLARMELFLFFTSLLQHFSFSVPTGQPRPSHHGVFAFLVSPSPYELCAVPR
Nuclear receptor subfamily 1 group I member 2 (Homo sapiens), sequence (O75469 whole entry, looked up): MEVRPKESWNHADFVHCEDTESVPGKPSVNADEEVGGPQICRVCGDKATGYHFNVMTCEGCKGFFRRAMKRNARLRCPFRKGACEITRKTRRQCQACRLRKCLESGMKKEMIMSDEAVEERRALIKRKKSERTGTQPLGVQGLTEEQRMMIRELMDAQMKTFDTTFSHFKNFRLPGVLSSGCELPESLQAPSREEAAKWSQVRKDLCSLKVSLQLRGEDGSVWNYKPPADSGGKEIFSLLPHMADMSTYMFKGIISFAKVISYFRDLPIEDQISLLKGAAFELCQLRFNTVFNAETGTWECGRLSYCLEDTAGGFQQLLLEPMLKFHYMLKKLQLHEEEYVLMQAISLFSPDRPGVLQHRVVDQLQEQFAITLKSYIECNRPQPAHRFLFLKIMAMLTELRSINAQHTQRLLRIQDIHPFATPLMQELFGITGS
Cytochrome P450 3A4 (Homo sapiens), sequence (P08684 whole entry, looked up): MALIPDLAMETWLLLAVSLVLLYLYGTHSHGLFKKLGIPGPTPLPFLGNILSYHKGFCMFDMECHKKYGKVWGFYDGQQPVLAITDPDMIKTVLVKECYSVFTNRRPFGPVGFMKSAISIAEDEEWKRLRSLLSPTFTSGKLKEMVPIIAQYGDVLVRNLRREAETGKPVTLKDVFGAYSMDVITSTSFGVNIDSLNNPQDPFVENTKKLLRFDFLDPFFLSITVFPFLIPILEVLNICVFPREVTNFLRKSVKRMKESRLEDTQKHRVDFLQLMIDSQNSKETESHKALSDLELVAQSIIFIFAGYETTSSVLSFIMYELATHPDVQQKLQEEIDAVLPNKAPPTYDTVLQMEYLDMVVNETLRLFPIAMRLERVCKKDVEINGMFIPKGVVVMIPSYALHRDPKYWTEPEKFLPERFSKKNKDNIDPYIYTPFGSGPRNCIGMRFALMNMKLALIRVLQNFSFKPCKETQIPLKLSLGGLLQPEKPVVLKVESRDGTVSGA

Regarding `Clc1ccc(C(Cl)(Cl)Cl)c(Cl)c1`, the Potency result in assay [1], in [2], in [3], in [4], in assay [5] and in [6] was “inactive” in each case. In addition, in [9], the Potency result is “inactive”. Besides, the Potency was 31.9 µM (active) in [7] and 80.2 µM (active) in assay [8].

Regarding `Clc1ccc(C(c2ccc(Cl)cc2)C(Cl)(Cl)Cl)cc1`, the Potency result in assay [1], in [12], in assay [4], in [5], in [7] and in [15] was “inactive” each time. The Potency in [3] was 17.4 µM (active) and 13.3 µM (active); in [11] it was 22.4 µM (active); in [8], 20.2 nM (active) and 17.8 nM (active) and 69.2 nM (active); in [9], 2.26 µM (active) and 10 µM (active) and 3.89 µM (active); in [13], 12.6 µM (active) and 13.8 µM (active); in assay [14] it was 13.8 µM (active). Besides, the max activation in assay [10] is 8.77%.

Turning to `O=C/C(Cl)=C(/Cl)C(=O)O`, the Potency entry in assay [1], in assay [2], in assay [3], in [4], in assay [5] and in [6] was “inactive” in each case. Also, the Potency entry in [7], in [8], in [9], in assay [14] and in assay [15] was “inactive” each time.

As for `Oc1cccc(-c2ccccc2)c1`, the Potency entry in [1], in [2], in [4], in assay [5], in assay [6] and in assay [14] was “inactive” in each case. In addition, the Potency in [3] is 48.6 µM (active); in assay [8], 35.6 µM (active); in assay [13], 17.8 µM (active).

For `O=C1c2ccccc2C(=O)C1C(=O)C(c1ccccc1)c1ccc(Cl)cc1` (configuration not stated), the Potency result in [1], in [4], in assay [5], in [6], in [16] and in [14] was “inactive” in each case. The Potency result in [15] was “inactive”. Also, the Potency in assay [2] was 30.6 µM (active); in assay [3], 19.3 µM (active); in [8], 17.8 µM (active); in assay [9] it was 25.2 nM (active).

For the compound `CCOC(=O)CC(=O)CCl`, the Potency result in assay [1], in [2], in [3], in assay [4], in assay [5] and in assay [6] was “inactive” throughout. Also, the Potency entry in assay [16], in assay [7], in assay [8], in [9], in [14] and in assay [15] was “inactive” each time.

For `O=C(CBr)c1ccc(O)cc1`, the Potency entry in [1], in assay [2], in assay [3], in assay [4], in [5] and in assay [6] was “inactive” each time. In addition, the Potency result in assay [16], in assay [9], in assay [14] and in assay [15] was “inactive” each time. Also, in assay [13], the Potency was 31.7 µM (active).

As to `CC(C)[C@H](C(=O)OC(C#N)c1cccc(Oc2ccccc2)c1)c1ccc(OC(F)F)cc1` (some centres not stated), the Potency entry in [1], in assay [2], in assay [4], in assay [5], in assay [16] and in assay [13] was “inactive” in each case. The Potency entry in assay [14] is “inactive”. Also, the Potency in assay [3] was 9.69 µM (active); in assay [7] it was 5.03 µM (active); in [8], 17.8 µM (active); in [9] it was 3990 nM (active).

As to `ClC1=C(Cl)[C@]2(Cl)[C@H]3[C@H]([C@H]4C=C[C@H]3C4)[C@@]1(Cl)C2(Cl)Cl`, the Potency entry in assay [1], in assay [2], in assay [4], in assay [5], in assay [6] and in assay [16] was “inactive” each time. Besides, the Potency entry in assay [7] and in assay [13] was “inactive” in each case. The Potency is 15.9 µM (active) in assay [8] and 1 µM (active) in assay [15].
